Experimental data published in PubChem BioAssay AID488896 (Broad Institute, 2010).
Among all 320,000 compounds or so, about 3,100 (0.97%) were called active.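 The calls were made as follows: active = mean replicate inhibition of at least 70% and a set share of replicates each scoring 70 or more; inconclusive = meets just one of the two criteria; inactive = fails both criteria.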 Shown is part of a subset that was picked to be rich in actives.

What follows are compounds tested against Scavenger receptor class B member 1 (Mus musculus) (UniProt Q61009) (assay: inhibitors of SR-BI mediated HDL lipid uptake, primary screen, ldlA[mSR-BI] cells, fluorescence, single point (AID 488896;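 also: 0% = median of neutral control wells and 100% = median of positive control wells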)). Conditions: ldlA[mSR-BI] CHO cells, DiI-HDL uptake fluorescence, 3 h; at 12.5 µM; hits give high values.
Chain of Scavenger receptor class B member 1 (Mus musculus) (Q61009 whole entry, looked up): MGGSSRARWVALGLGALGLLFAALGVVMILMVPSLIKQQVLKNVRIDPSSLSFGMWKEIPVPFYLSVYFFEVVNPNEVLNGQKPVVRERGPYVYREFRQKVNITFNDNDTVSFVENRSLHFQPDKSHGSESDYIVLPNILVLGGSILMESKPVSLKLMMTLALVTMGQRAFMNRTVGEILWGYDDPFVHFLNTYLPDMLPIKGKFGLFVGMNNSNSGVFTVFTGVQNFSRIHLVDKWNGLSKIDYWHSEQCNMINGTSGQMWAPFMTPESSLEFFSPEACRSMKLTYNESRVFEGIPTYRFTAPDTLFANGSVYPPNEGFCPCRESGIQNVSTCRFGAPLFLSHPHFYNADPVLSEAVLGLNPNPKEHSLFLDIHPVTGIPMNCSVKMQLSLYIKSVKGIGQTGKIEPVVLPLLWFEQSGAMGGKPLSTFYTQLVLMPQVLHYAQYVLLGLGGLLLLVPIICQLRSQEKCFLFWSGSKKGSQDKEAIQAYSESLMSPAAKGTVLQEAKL

| SMILES | inhibition |
| --- | --- |
| Cc1ccc(C)c(N2CCN(C(=O)CCCn3c(=O)c4cccn4c4cccnc43)CC2)c1 | 84.4% (active) |
| COc1cccc(/C=N/NC(=O)CNC(=O)c2ccc(S(=O)(=O)N3CCOCC3)cc2)c1OC | 8.73% (inactive) |
| COc1cc(/C=C/c2ccc(/C=C/c3cc(OC)c(OC)c(OC)c3)cc2)cc(OC)c1OC | 51.2% (inactive) |
| COc1ccc(C(=O)Cn2nnc(-c3ccc(N4CCOCC4)cc3)n2)cc1OC | 33% (inactive) |
| Cc1cc(N2CCCC2)ccc1NC(=O)COc1ccc(Cl)cc1 | 75.9% (active) |
| O=C(OC12CC3CC(CC(C3)C1)C2)c1ccc(NCc2cc(O)ccc2O)cc1 | 5.77% (inactive) |
| Cc1cccc(NC(=O)CSc2nnc(-c3ccco3)o2)c1 | -5.55% (inactive) |
| COc1cc2c(cc1CNC[C@H]1O[C@@H](n3cnc(C(N)=O)n3)[C@H](O)[C@@H]1O)OCO2 | -13.6% (inactive) |
| COc1ccc(Br)cc1C(=O)Nc1cccc(C)c1C | 76.2% (active) |
| COc1ccc(Nc2ccc3ccccc3c2)cc1 | 31.3% (inactive) |
| Cc1ccc(N=C2SCCCN2C(=O)c2cccc(N3C(=O)CCC3=O)c2)cc1Cl | 32.4% (inactive) |
| COC(=O)C(C)Sc1ccc2nnc(-c3cccc(F)c3)n2n1 (configuration not stated) | -12.2% (inactive) |
| C(=N/Nc1cc(N2CCOCC2)nc(N2CCOCC2)n1)/c1ccccc1 | 76% (active) |
| CCCCCCCCNS(=O)(=O)CCNC1CCCCC1 | -5.35% (inactive) |
| O=C(NCC1CCCO1)c1cc2c([nH]c3ccccc32)c(-c2ccc(F)cc2)n1 (configuration not stated) | 64.1% (inactive) |
| COc1ccc(NC(=O)C2=NNC(=O)CC2)cc1S(=O)(=O)N1CCCCC1 | 12.9% (inactive) |
| C[n+]1cccc(C(=O)O)c1 | -14.9% (inactive) |
| C=CCCC(=O)Nc1nc(C)c(-c2csc(Nc3ccc(Cl)cc3)n2)s1 | 104% (active) |
| COc1ccc(NC(=O)c2cc3nc(-c4ccccc4)cc(C)n3n2)cc1OC | -10.7% (inactive) |

| SMILES | inhibition |
| --- | --- |
| C[C@@H]1ON(C)[C@H]2C[C@H]3c4cc(N5CCN(C)CC5)ccc4CCN3C(=O)[C@@H]12 | -19.4% (inactive) |
| O=C(O)C1C2C=CC(O2)C1C(=O)Nc1ccccn1 (configuration not stated) | -12.6% (inactive) |
| C=CCNC(=O)/C(=C\c1cccc([N+](=O)[O-])c1)NC(=O)c1ccccc1 | -15% (inactive) |
| O=C1CC(c2ccccc2)C(=O)N2C(=O)CC(c3ccccc3)C(=O)N12 (configuration not stated) | -16.5% (inactive) |
| Oc1c(Cl)cc(Cl)c(Cl)c1Cc1c(O)c(Cl)cc(Cl)c1Cl | 78.2% (active) |
| Cn1cc(C2OC(=O)c3ccccc32)c2ccccc21 (configuration not stated) | 3.47% (inactive) |
| CCCCN(C(=O)c1cccc(N2C(=O)c3ccccc3C2=O)c1)c1c(N)n(CCCC)c(=O)[nH]c1=O | 9.37% (inactive) |
| CC(=O)Nc1ccc(C(=O)Nc2cc(S(=O)(=O)N3CCOCC3)ccc2N2CCOCC2)cc1 | -8.12% (inactive) |
| Cc1cc(NC(=O)C(C)SCC(=O)Nc2cccc(S(=O)(=O)N3CCCCCC3)c2)no1 (configuration not stated) | 41.5% (inactive) |
| O=C(CSc1nnc(N2CCOCC2)n1-c1cccc(F)c1)N1CCN(c2ccccn2)CC1 | 0.884% (inactive) |
| Cc1cccc(C)c1OC(=O)CSc1nnc(-c2ccccc2)o1 | -9.02% (inactive) |
| CN(C)C(CNC(=O)c1cc2ccccc2o1)c1ccccc1 (configuration not stated) | 6.69% (inactive) |
| O=S(=O)(O)c1cc2onnc2c2ccccc12 | -15.5% (inactive) |
| O=C(Nc1ccc(F)cc1)N1CCN(c2ccc(F)cc2)CC1 | -29.4% (inactive) |
| COC(=O)c1ccc(NCc2cc(O)ccc2O)cc1 | -3.37% (inactive) |
| Cc1nn(-c2ccc(F)cc2)c(Cl)c1/C=C(/CCC(=O)O)c1nc2ccccc2s1 | -16% (inactive) |
| CCCCC(=O)Nc1ccc(C(=O)Nc2cc(C(F)(F)F)ccc2Cl)cc1 | 67.9% (inactive) |
| Oc1ccc(-c2nc3ccccc3nc2-c2ccc(O)cc2O)c(O)c1 | 26% (inactive) |
| C/C(CC(=O)NC(C)c1ccccc1)=N\NC(N)=S (configuration not stated) | 86.3% (active) |

| SMILES | inhibition |
| --- | --- |
| CCN1/C(=C\c2ccc3ccccc3[n+]2CC)Sc2cc(C)ccc21 | 55.6% (inactive) |
| CC(C)OCCCNC(=O)c1ccc(C2SCC(=O)N2Cc2ccco2)cc1 (configuration not stated) | 75.6% (active) |
| COc1ccccc1C(=O)Nc1ccc(NC(=O)c2ccco2)c(C)c1 | 44.6% (inactive) |
| COc1ccc(-c2nn(-c3ccccc3)cc2C(=O)Nc2nccs2)cc1OC | 74.4% (active) |
| COc1ccc(-c2csc(Cc3nc(O)cs3)n2)cc1 | 56.2% (inactive) |
| Cc1cccc(NC(=O)c2sc(-c3ccccc3)nc2-c2ccc([N+](=O)[O-])cc2)c1 | 77.7% (active) |
| CC(C)=CCc1ccc(O)c(=O)cc1C(C)C | 12.4% (inactive) |
| C=CC(=O)Nc1ccc(Nc2ccnc(Nc3ccc(N4CCN(C)CC4)cc3)n2)cc1 | 5.16% (inactive) |
| CN(C)c1ccc(CSc2ccccc2)cc1 | -8.91% (inactive) |
| COc1cccc(C(=O)N/N=C(\C)c2cccc(NC(=O)c3ccc(F)cc3)c2)c1OC | 61% (inactive) |
| Cc1ccc(/C=N/NC(=O)C2=NNC(c3ccccc3)(c3ccccc3)C2)c(O)c1 | 106% (active) |
| O=C(NCCCO)c1cc2c([nH]c3ccccc32)c(-c2ccc(F)cc2)n1 | 73.4% (active) |
| CCC(=O)Nc1sc(C(=O)Nc2ccccc2)c(C)c1C(=O)OC | 68.4% (inactive) |
| CCOc1cc(N2CCOCC2)c(OCC)cc1NC(=O)c1cc(C)nc2ccccc12 | 20.8% (inactive) |
| N=C1c2ccccc2-c2ccccc21 | -9.24% (inactive) |
| CCC(=O)N1CCc2cc(Br)c(S(=O)(=O)NCCN3CCCCC3CC)cc21 (configuration not stated) | 11.6% (inactive) |
| COc1ccc(-c2cc(C(=O)Nc3ccccc3O)c3ccccc3n2)cc1 | 41.1% (inactive) |
| Cc1nc(-c2ccc(Cl)cc2)sc1C(=O)NN | 25.2% (inactive) |
| CN1C(c2ccc(F)cc2)=CS/C1=C(/C#N)c1nnc2n1-c1ccccc1SC2 | 32.2% (inactive) |
